Screening data as filed in PubChem.
An excerpt weighted towards active compounds, which were near 3.3% of everything screened.
Sm TGR inh – S. mansoni TGR enzyme inhibition | Q962Y6 | purified TGR, DTNB reduction, TNB absorbance 405 nm | Potency, µM (series often up to 114 µM), without a hit: top-dose activity change, negative = inhibition, most hits filed as inhibitors | 360,000 compounds, 3% hits | AID 485364; also: % is scaled to controls: 0 for no effect and ±100 for the full control effect; nearly all actives have a fitted effect of over 60% in size
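TGR 20 nM + NADPH 100 uM (dispensed conc.), cpd preinc 15 min RT; start with NADPH (500 uM addition) then DTNB (15 mM addition). Kinetic TNB absorbance, 405 nm filter. Four-parameter Hill fit across titration.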
LmPK inh – blocks Leishmania mexicana pyruvate kinase activity. purified LmPK, Kinase-Glo ATP luminescence, 1 h. Q27686. Potency, µM (doses to about 57.5 µM), for the others: at the highest dose activity change, negative = inhibition, hits mostly inhibitors. 290,000 compounds, 0.37% hits; also: % is scaled to controls: 0 for no effect and ±100 for the full control effect
Target sequence (Q27686 whole entry, looked up): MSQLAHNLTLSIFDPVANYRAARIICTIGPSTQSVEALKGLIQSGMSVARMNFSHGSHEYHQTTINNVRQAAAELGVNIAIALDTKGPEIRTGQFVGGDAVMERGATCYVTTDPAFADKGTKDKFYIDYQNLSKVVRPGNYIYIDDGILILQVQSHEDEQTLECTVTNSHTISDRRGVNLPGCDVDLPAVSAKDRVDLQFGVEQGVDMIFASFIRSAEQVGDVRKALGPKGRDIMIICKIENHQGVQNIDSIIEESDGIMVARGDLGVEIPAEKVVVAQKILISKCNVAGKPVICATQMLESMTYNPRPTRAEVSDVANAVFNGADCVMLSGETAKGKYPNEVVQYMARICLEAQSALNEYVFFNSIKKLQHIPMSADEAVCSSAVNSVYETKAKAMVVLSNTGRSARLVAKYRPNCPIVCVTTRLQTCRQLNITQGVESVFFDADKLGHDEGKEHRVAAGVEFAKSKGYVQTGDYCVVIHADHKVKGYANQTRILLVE
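ATP generated from ADP (0.1 mM) and PEP (0.5 mM) by 0.1 nM LmPK over 1 h at room temperature (pH 7.2 imidazole buffer) was detected by coupled luciferase luminescence. Values were normalized to uninhibited and no-enzyme wells.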
RE007 growth inh – less growth of the S. pombe RE007 Vpr strain; S. pombe RE007 Vpr strain, BacTiter-Glo ATP luminescence, 24 h; Potency, µM (doses to about 92.2 µM), for the others: at the top dose activity change, negative = less growth, hits mostly inhibitors; 360,000 compounds, 0.21% hits; active = well fitted falling curve with a large enough effect; inconclusive = small, poorly fitted or top-dose-only effect; inactive = no such curve, though single readings can be large or run the other way; also: % is scaled to controls: 0 for no effect and ±100 for the full control effect; nearly all actives have a fitted effect of over 50% in size
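Fission yeast strain RE007, carrying one chromosomally integrated HIV-1 vpr copy, was seeded at OD 0.01 in PMG+AL medium with 23 nL pinned compound. After 24 h at 30 °C and 99% humidity, viability was read by BacTiter-Glo luminescence.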
Tb PYK inh – T. brucei pyruvate kinase inhibition; Potency, µM (doses to about 76.8 µM), for inactives: at the highest dose activity, negative = inhibition, hits mostly inhibitors; TbPYK enzyme, Kinase-Glo Plus ATP luminescence, 45 min; 410,000 compounds, 0.12% hits; also: % is scaled to controls: 0 for no effect and ±100 for the full control effect; nearly all actives have a fitted effect of over 50% in size
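Screened from lowest to highest concentration, compounds were pinned into TbPYK/substrate mixtures, and ADP (130 uM final) was added. Plates sat at room temperature for 45 min prior to Kinase-Glo Plus detection by luminescence.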
NS1 inh – inhibitors of influenza NS1 protein function | Potency, µM (highest dose often 46.1 µM), inactives show top-dose activity, positive = more growth | 270,000 compounds, 0.4% hits | AID 2326; calls by dose curve; also: actives are rising curves; nearly all actives have a fitted effect of over 50% in size
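OD600 was taken as the measure of yeast growth restored by compound in an NS1-expressing S. cerevisiae strain. Cells had been washed out of glucose medium and diluted 1:100 into galactose -URA medium, pH 6.0.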
SARS PLpro yeast – blocks SARS-CoV papain-like protease in a yeast assay. S. cerevisiae expressing SARS-CoV PLpro, growth rescue. 330,000 compounds, 0.19% hits. AID 485353. Potency, µM (highest dose often 32.9 µM), inactives show at the highest dose activity, positive = growth rescue, usual class: activators; calls by dose curve; also: 0% is about no effect; nearly all actives have a fitted effect of over 55% in size
* = called active by the depositor; ? = inconclusive; · = not tested or not shown; [ ] = remark or other dose. Unless noted, calls follow the shape of the dose curve; as a rule, active = well fitted curve in the direction sought with a large enough effect; inconclusive = small, poorly fitted or top-dose-only effect, or another doubt; inactive = no such curve, though single readings can be large; an effect the other way counts as inactive or inconclusive. Potency is read from the fitted curve at half-maximal effect.

SMILES	Sm TGR inh	LmPK inh	RE007 growth inh	Tb PYK inh	NS1 inh	SARS PLpro yeast
COc1ccc(Br)cc1CN(C)C(C)C(=O)Nc1cccc(C(C)=O)c1 (stereo unspecified)	22µM*	11%	2%	-3%	·	-6%
Cc1ccc(/C(N)=N/OC(=O)c2ccc(F)cc2)cc1	-1%	-2%	-28%	6%	-27%	-41%
CN(C)CCNS(=O)(=O)N(C)C	·	·	·	·	0%	·
CC[C@@]1(c2ccccc2C)C(=O)N(C(=O)OC)N1C(=O)OC	6.3µM*	-3%	-5%	-16%	7%	-1%
C=C(CCC(=O)c1ccccc1)C(=O)c1ccccc1	45µM*	-1%	32µM*	-11%	-45%	-91%
COc1cccc(NC(=O)c2nn(-c3ccc(C)cc3)c(=O)n(C)c2=O)c1	2%	·	·	3%	·	·
CC1CCN(c2nc3c(S(=O)(=O)c4cccc(Cl)c4)nnn3c3ccsc23)CC1	33%	·	·	5%	·	·
Nc1nc(C(=O)O)c(N=Nc2ccccc2)c(=O)[nH]1	·	·	·	·	-4%	·
Cc1ccc(NC(=O)c2ccc(Cl)c(N3C(=O)C=CC3=O)c2)cc1	0.56µM*	10%	?	?	-192%	-33%
Cc1c(NS(=O)(=O)c2cccc([N+](=O)[O-])c2)c(=O)n(-c2ccccc2)n1C	28µM*	3%	1%	9%	2%	0%
Nc1ccc(N2CCN(C(=O)c3cccs3)CC2)cc1	-10%	-4%	-6%	-26%	21%	9%
CCCCn1c(=O)n(-c2cc(OC)ccc2OC)c(=O)c2c3c(sc21)CN(C(C)=O)CC3	0%	·	·	0%	·	·
O=C(O)CCc1ccc(-c2ccc(Br)cc2)o1	7.9µM*	-15%	?	?	-222%	-28%
Cc1ccc(NNC(N)=S)cc1Cl	40µM*	-2%	?	-9%	-95%	-5%
CC(=O)N1CCc2cc(CNC(=O)Cc3ccc(F)cc3)ccc21	-15%	·	·	0%	·	·
Cc1cc(=O)oc2c(CN3CCN(C)CC3)c(O)c(Cl)cc12	50µM*	-7%	1%	1%	27%	?
O=C(NCC1CCCCC1)C1(CC2CC(c3cccc(Br)c3)=NO2)CCNCC1 (stereo unspecified)	45µM*	2%	3%	-8%	6%	9%
COc1ccccc1CNC(=O)c1cc2c(=O)oc3ccc(C)cc3c2s1	-5%	·	·	-2%	·	·
CC(=O)O[C@H]1CC[C@@]2(C)C(=CC[C@@H]3[C@@H]4CC[C@H](c5cc(C(F)(F)F)n(C(C)=O)n5)[C@]4(C)CC[C@@H]32)C1	·	·	·	·	-5%	·
CCc1ccc2[nH]c(=O)c(C(c3nnnn3CCOC)N3CCN(c4ccc(F)cc4)CC3)cc2c1 (stereo unspecified)	50µM*	0%	-6%	7%	-11%	2%
COC(=O)c1ccc(=O)c2nc3/c(=C/O)c(O)cc(=O)c3[nH]c12	50µM*	-11%	17%	1%	1%	3.2µM*
COc1ccc(-c2noc(CCCC(=O)O)n2)cc1	1%	-7%	-17%	-6%	6%	1%
COc1ccc(-c2nc3n(n2)C(=O)CC(c2ccco2)S3)cc1 (stereo unspecified)	18µM*	4%	5%	-20%	-4%	-10%
Cc1cccc(NC(=O)CN2C(=O)N/C(=C/c3cc(C)n(C)c3C)C2=O)c1	25µM*	-3%	-13%	-19%	·	-2%
N#Cc1nc(COc2ccccc2)oc1NCCCn1ccnc1	-3%	1%	-14%	-10%	3%	1%
SMILES	Sm TGR inh	LmPK inh	RE007 growth inh	Tb PYK inh	NS1 inh	SARS PLpro yeast
Cc1cc(N2CCOCC2)ccc1/C=C1/SC(=O)NC1=O	6%	16µM*	10%	?	·	7%
Cc1c(Cl)cccc1NC(=S)NCc1ccco1	?	4%	-6%	-5%	0%	12%
CCOC(=O)c1cnn(-c2cccc(F)c2)c1C1CCNCC1	45µM*	·	·	6%	·	·
COc1cc(-c2noc(-c3ccc(NCC4CCCO4)c([N+](=O)[O-])c3)n2)cc(OC)c1OC (stereo unspecified)	-24%	·	·	4%	·	·
COc1ccc(NC(=O)CC2C(=O)N(c3ccc(F)cc3)C(=O)N2Cc2ccc3c(c2)OCO3)cc1 (stereo unspecified)	2%	·	·	-9%	·	·
CCOC(=O)CNC1CC(=O)N(c2ccc(Br)cc2)C1=O (stereo unspecified)	10µM*	-12%	13µM*	0%	-4%	-21%
CCN1/C(=C2\C(=O)N(C)C(=S)N2C)C=Cc2cc(C)ccc21	5%	16µM*	-19%	-25%	-37%	-26%
CCOC(=O)NC(=O)CSc1ccccn1	0%	-4%	-11%	-7%	3%	2%
CCSCC[C@H](N)C(=O)O	·	·	·	·	1%	·
Cc1ccccc1CSc1cn(CC(=O)N2CCCCCC2)c2ccccc12	2%	·	·	0%	·	·
Cc1ccc(C)c(NC(=O)CSc2nnc(CSc3nc(C)cc(C)n3)n2Cc2ccco2)c1	-66%	-1%	15%	5%	2%	4%
CCCCc1nc2c(c3c1C[C@H](C)OC3)CN(C(=O)N[C@H](C(=O)OC)C(C)C)CC2	·	-1%[11.5 µM]	·	·	·	·
c1ccc(CCN2CCOCC2)nc1	·	·	·	·	-3%	·
CCCNC(=O)c1ccc2nc(-c3ccccc3)c(-c3ccccc3)nc2c1	-12%	-4%	3%	3%	-6%	-2%
NC(=O)c1c(N)sc2c1CCCC2	13µM*	7%	14%	?	3%	-2%
COc1ccc(C(=O)CSc2nnc(-c3cnccn3)n2Cc2ccco2)cc1	35µM*	14%	3%	-1%	-48%	-1%
C(=C\c1ccco1)/c1ccc2ccccc2n1	7.9µM*	?	?	?	-30%	-2%
COC(=O)c1ccc(CSc2ccc3nnc(-c4cccc(F)c4)n3n2)o1	25µM*	-4%	4%	?	-133%	-4%
COc1ccc(C(=O)N(Cc2ccc(C(C)C)cc2)C2CCS(=O)(=O)C2)cc1 (stereo unspecified)	5%	·	·	-11%	·	·
Cc1cccc(-n2ncc(C(=O)NCc3ccccn3)c2C2CCN(C(=O)OC(C)(C)C)CC2)c1	5%	·	·	5%	·	·
